Experimental data: the supplement of paper PMC12067926
Unmarked numbers belong to inactive results.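 The calls were made as follows: active = growth AUC significantly below the DMSO wells by Dunnett test; inactive = the rest.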

Legend:
Assay in all cases: relative growth (AUC of 72 h growth curve relative to DMSO control, dAUC) (ratio); higher = more growth (less inhibition), active = hit call of the paper
Conditions in all cases: 20 µM
[1] = test system: Aeromonas 1 (Aeromonas sp. AE235)
How it was run: (§1)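 Bacterial isolates from Icelandic stream sediments and Silwood Park soil, plus whole sediment communities, were grown to carrying capacity in Luria–Bertani medium, then diluted 1:100 into 96-well plates with each chemical at 20 µM (1% DMSO). A600 was read hourly for 72 h on a plate reader, with brief shaking before each read. Relative growth (dAUC) is the spline-integrated area under the growth curve, averaged over three biological replicates and divided by the mean of the DMSO controls.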

[2] = test system: Aeromonas 2 (Aeromonas sobria)
How it was run: as §1

[3] = test system: Aeromonas 3 (Aeromonas popoffii)
How it was run: as §1

[4] = test system: Argrobacterium 1 (Agrobacterium sp.)
How it was run: as §1

[5] = test system: Arthrobacter 1 (Arthrobacter humicola)
How it was run: as §1

[6] = test system: Arthrobacter 2 (Arthrobacter humicola)
How it was run: as §1

[7] = test system: Arthrobacter 3 (Arthrobacter sp.)
How it was run: as §1

Community 10 = test system: Community 10
How it was run: as §1

Community 4 = test system: Community 4
How it was run: as §1

Community 6 = test system: Community 6
How it was run: as §1

Compound	relative growth [1]	relative growth [2]	relative growth [3]	relative growth [4]	relative growth [5]	relative growth [6]	relative growth [7]	relative growth (Community 10)	relative growth (Community 4)	relative growth (Community 6)
CS(=O)(=O)c1ccc(C(=O)C2C(=O)CCCC2=O)c([N+](=O)[O-])c1	0.965	1	0.97	0.959	1	1.07	1.02	1.02	1.06	1.04
Cc1cccc2sc3nncn3c12	0.985	0.988	1	0.915	0.993	0.932	1.01	0.867	0.917	0.96
COc1ccc(-c2ccccc2)cc1NNC(=O)OC(C)C	0.954	0.947	1.02	0.937	0.913	0.87	0.932	0.782	0.882	0.886
CC(C)N1C(=O)N(c2ccccc2)CS/C1=N\C(C)(C)C	1.04	1.1	1.01	1.07	0.994	0.59 (active)	0.868	0.858	1.02	1.02
O=C(Nc1ccccc1-c1ccc(Cl)cc1)c1cccnc1Cl	1.02	0.995	1.04	0.962	0.891	1.01	0.869	1.05	1.01	1.01
CCCC(Cn1cncn1)c1ccc(Cl)cc1Cl (stereo not given)	0.932	0.996	1.01	1.15	1	1.02	0.987	0.973	1.11	1.06
Fc1ccc([C@]2(Cn3cncn3)O[C@H]2c2ccccc2Cl)cc1 (racemic)	0.946	0.979	0.974	0.985	0.883	0.947	0.856	0.962	0.965	1.05
CC(C)N(C)S(=O)(=O)NC(=O)c1cc(-n2c(=O)cc(C(F)(F)F)n(C)c2=O)c(F)cc1Cl	0.995	1.02	1.01	1.03	1.1	1.01	1.07	0.909	1.13	1.03
CO/C=C(/C(=O)OC)c1ccccc1Oc1cc(Oc2ccccc2C#N)ncn1	0.938	0.929	0.947	1.02	0.985	1	1.08	0.868	1.1	0.903
CCCSP(=O)(OCC)Oc1ccc(Br)cc1Cl (stereo not given)	1.02	1.02	0.994	1.12	0.894	0.745	0.973	0.705	0.833	0.83
Cc1c(COC(=O)[C@@H]2[C@H](/C=C(\Cl)C(F)(F)F)C2(C)C)cccc1-c1ccccc1 (racemic)	0.988	0.992	1.05	1.06	1.17	0.833	0.786	0.993	0.998	1.05
CCSC(C)CC1CC(=O)C(/C(CC)=N/OC/C=C/Cl)=C(O)C1 (mixture of isomers)	0.981	0.969	0.986	1.01	0.93	0.987	0.986	0.965	1.09	1.01
CCOCN(C(=O)CCl)c1c(C)cccc1CC	0.953	0.938	0.964	1.02	0.999	0.858	1.02	0.858	0.952	0.921
COc1cc(C)c(C(=O)c2c(OC)ccc(Br)c2C)c(OC)c1OC	1.07	1.03	1.1	1.04	1.15	0.768	0.949	0.986	1.1	1.05
C[N+]1(C)CCCCC1	1.03	1.01	1.02	0.994	1.08	0.96	1.04	1.01	1.09	1.07
Cc1cc(C)nc(Nc2ccccc2)n1	0.974	0.977	1.07	0.874	0.948	0.929	1.03	1.07	0.984	1.04
COC(=O)N(C(=O)N1CO[C@@]2(C(=O)OC)Cc3cc(Cl)ccc3C2=N1)c1ccc(OC(F)(F)F)cc1	0.96	0.963	0.971	1.03	1	0.972	1.02	0.878	1.03	0.974
CNC(=O)c1cc(C#N)cc(C)c1NC(=O)c1cc(Br)nn1-c1ncccc1Cl	0.986	0.95	1.01	1.03	1	0.967	0.99	0.859	0.903	0.946
CC(C)N(C(=O)COc1nnc(C(F)(F)F)s1)c1ccc(F)cc1	1.04	0.994	0.973	1.02	1.05	0.894	1.02	0.763	1.04	0.92
CC1(C)C(C=C(Cl)Cl)C1C(=O)OC(C#N)c1cccc(Oc2ccccc2)c1 (stereo not given)	0.976	1.04	1.08	1.07	1.28	0.971	1.03	1.21	1.1	1.12
O=C(O)COc1ccc(Cl)cc1Cl	0.976	0.999	0.998	0.944	0.921	0.958	0.969	0.98	1.04	1.02
COC(=O)N(OC)c1ccccc1COc1ccn(-c2ccc(Cl)cc2)n1	1.04	0.927	0.979	1.04	1.16	1.02	0.903	0.903	0.941	1.03
OC(Cc1ccccc1Cl)(Cn1nc[nH]c1=S)C1(Cl)CC1 (stereo not given)	0.97	0.986	1.03	1.01	0.952	1.04	1.07	0.945	1.01	0.982
CC(C)(C)c1ccc(CSc2cnn(C(C)(C)C)c(=O)c2Cl)cc1	1.02	0.975	1.03	1.01	1.02	0.875	0.98	0.941	1.01	1.04
CCOc1cc(Oc2ccc(C(F)(F)F)cc2Cl)ccc1[N+](=O)[O-]	0.962	0.975	0.966	1.01	1.02	0.848	1.01	0.824	0.905	0.907
COP(=S)(OC)SCN1C(=O)c2ccccc2C1=O	1.02	1.03	1.01	0.987	0.962	0.748	1.09	1	1.02	1.03
Cc1nnc(-c2ccccc2)c(=O)n1N	0.991	0.975	0.993	1.03	0.986	0.946	1.04	0.899	0.882	0.909
C[C@@H]1[C@@H](c2ccc(Cl)cc2)SC(=O)N1C(=O)NC1CCCCC1	1.02	1.02	1.01	1.04	0.906	0.925	1.02	1.03	0.946	1.02
